PubChem BioAssay (NCATS)
Records with an inconclusive call do not appear. A call without a number means that no potency is given here. Calls of active or inactive are those of the source. The call rests on the fitted dose curve; in most records, active means well fitted cell-killing curve with a large enough effect; inconclusive means small, poorly fitted or top-dose-only effect, or effect the other way; inactive means flat fitted curve, though single readings scatter.

system: CASKI; assay: Primary qHTS to identify gynecologic anti-cancer compounds using libraries of approved drugs and bioactive compounds (AID 1345084); conditions: Gynecologic cancer cell panel viability, ATPlite luminescence, 48 h; series mostly up to 57.5 µM; further: nearly all actives have a fitted effect of over 55% in size
In short: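 In this quantitative HTS, cell killing is estimated from loss of ATP-dependent luciferase light. Cells see five compound concentrations over a 48 h exposure.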

Compound | Potency
C/C(=C\CCC1(C)C2CCC(C2)C1(C)O)C(=O)O (centres undefined) | inactive
CC(=O)O[C@@H]1c2c3c(cc(O)c2C(=O)O[C@@H]1C)O[C@@]1(C)[C@@H](O)C[C@H]2C(C)(C)C(=O)C=C[C@]2(C)[C@@H]1C3 | inactive
COc1ccccc1Oc1ccc(N(Cc2cccnc2)S(=O)(=O)CC(F)(F)F)cc1 | inactive
CC(C)C(NC(=O)c1ccc2ccccc2n1)C(=O)NC(CC(=O)O)C(=O)COc1c(F)cccc1F (centres undefined) | inactive
CC(C)=CCC[C@](C)(O)[C@H]1CC[C@]2(C)[C@@H]1[C@H](O)CC1[C@@]3(C)CC[C@H](O)C(C)(C)C3[C@@H](O[C@@H]3O[C@H](CO)[C@@H](O)[C@H](O)[C@H]3O[C@@H]3OC[C@@H](O)[C@H](O)[C@H]3O)C[C@]12C (some centres undefined) | inactive
C=CC[C@]12C[C@@H](OC)C(=O)C(OC)=C1O[C@@H](c1cc(OC)c3c(c1)OCO3)[C@@H]2C | inactive
CC(C)O[C@@H]1O[C@H](CO)[C@@H](O)[C@H](O)[C@H]1O | inactive
C[C@@H]1CN(Cc2ncccn2)C[C@H]1c1nc2c(cnn2C2CCOCC2)c(=O)[nH]1 | inactive
CN[C@H](CC(C)C)C(=O)N[C@H]1C(=O)N[C@@H](CC(N)=O)C(=O)N[C@H]2C(=O)N[C@H]3C(=O)N[C@H](C(=O)N[C@H](C(=O)O)c4cc(O)cc(O)c4-c4cc3ccc4O)[C@H](O[C@H]3C[C@](C)(N)[C@@H](O)[C@H](C)O3)c3ccc(c(Cl)c3)Oc3cc2cc(c3O[C@@H]2O[C@H](CO)[C@@H](O)[C@H](O)[C@H]2O[C@H]2C[C@](C)(NCc3ccc(-c4ccc(Cl)cc4)cc3)[C@@H](O)[C@H](C)O2)Oc2ccc(cc2Cl)[C@H]1O | inactive
C=C1CC[C@H]2[C@@](C)(CCC(O)[C@@]2(C)CO)[C@@H]1CCC1=CCOC1=O (some centres undefined) | inactive
CC1CCC2(C=O)C(CO)=CCCC2C1(C)CC(=O)O (centres undefined) | inactive
C=CC1(C)C=C2CCC3C(C)(C)C(O[C@@H]4O[C@@H](CO)[C@H](O)[C@H]4O)CCC3(C)C2CC1O[C@@H]1O[C@H](C)[C@H](O)[C@H](O)[C@H]1O (some centres undefined) | inactive
C/C(=C\CC[C@@H](C)[C@H]1CC(O)[C@@]2(C)C3CC[C@H]4C(C)(C)[C@@H](OC5OCC(O)C(O)C5OC5OC(CO)C(O)C(O)C5O)CC[C@@]45C[C@@]35CC(O)[C@]12C)C(=O)O (some centres undefined) | inactive
CC(C)(C)NCCCNC(=O)c1cccc(Br)c1 | inactive
CC(=O)OC1C[C@]2(C)C(O)CC(C)=C[C@H](OC(=O)c3ccc(O)cc3)C2[C@]1(O)C(C)C (some centres undefined) | inactive
C=C1CC[C@@H]2[C@](C)(CO[C@@H]3O[C@H](CO)[C@@H](O)[C@H](O)[C@H]3O)[C@H](O)CC[C@@]2(C)[C@@H]1C/C=C1/C(=O)OC[C@H]1O | inactive
COC(=O)/C=C/C12COC(C)(C)C1C(O)C(OC(C)=O)C1(C)C2CCC2(C)C(c3ccoc3)OC(=O)C3OC321 (centres undefined) | inactive
CC1CC(=O)C2=C(CCC3(O)C(O)c4c(O)cccc4C(=O)C23O)C1 (centres undefined) | inactive
COC(=O)c1ccccc1O[C@@H]1O[C@H](CO)[C@@H](O)[C@H](O)[C@H]1O[C@@H]1O[C@@H](C)[C@H](O)[C@@H](O)[C@H]1O | inactive
CCc1ccc(Cc2ccc3c(c2)[C@]2(OC3)O[C@H](CO)[C@@H](O)[C@H](O)[C@H]2O)cc1 | inactive
OC[C@H]1O[C@@H](Oc2ccccc2)[C@H](O)[C@@H](O)[C@@H]1O | inactive
COc1cc2c(cc1OC)CC(=O)N(CCCNC[C@H]1Cc3cc(OC)c(OC)cc31)CC2 | inactive
COc1cc(O)c([C@@H](CC(=O)N2CC(C)CC(C)C2)c2ccc3c(c2)OCO3)c(OC)c1 (some centres undefined) | inactive
C=CC/C=C\C/C=C\CCCCCCCc1cccc(O)c1C(=O)O | inactive
Cc1ccc(-c2ccc3c(ccc4sc5c(c43)NC[C@@H](C)NC5=O)n2)cn1 | inactive
C[C@@H]1C(=O)OC[C@H]2C(C(=O)O)=C[C@@H]3CC(C)(C)C[C@]312 | inactive
C[C@H]1CC(=O)Nc2cccc(-c3cnn(C(C)(C)C)c3)c2N1 | inactive
COC(=O)C(C)C1CCC2(C)C(=O)C=CC(C)(O)C2C1O (centres undefined) | inactive
CC(=O)O[C@@H]1[C@@H](OC(=O)/C=C/c2ccccc2)[C@@H](OC(C)=O)[C@H](O[C@H]2[C@@H]3C=CO[C@@H](O[C@@H]4O[C@H](CO)[C@@H](O)[C@H](O)[C@H]4O)[C@@H]3[C@@]3(CO)O[C@@H]23)O[C@H]1C | inactive
